Assay results from PubChem BioAssay AID624297 (National Center for Advancing Translational Sciences (NCATS), 2012).
Where “and” joins values, the source holds several entries; their conditions need not be identical. Equal entries are not always repeated. Among all 340,000 compounds or so, about 6,200 (1.8%) were called active. Roughly 10% stayed inconclusive and do not appear here. The call rests on the fitted dose curve; in most records, active means well fitted activation curve with a large enough effect; inconclusive means small, poorly fitted or top-dose-only effect; inactive means no such curve, though single readings can be large or run the other way. Only a selection was taken, and actives are over-represented in it overall.

Assay: A quantitative high throughput screen for small molecules that induce DNA re-replication in SW480 colon adenocarcinoma cells. Further: nearly all actives have a fitted effect of over 55% in size. On re-replication activation: % of control where 0% means no effect.
Settings: Hoechst DNA content imaging, 48 h; series mostly up to 46.1 µM; re-replication activation: at the top concentration
Method in brief: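 Cells (250 per well) received 23 nL compound or DMSO by pin tool and were kept 48 hr at 37 C, 5% CO2. Nuclei were then stained with Hoechst for 40 min and scanned for DNA content.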
Potency means the concentration at half of the fitted maximal effect.

SMILES | re-replication activation | Potency
CCOc1cccc(/C=N/N2C(=O)CSC2=S)c1O | -0.569% (inactive) | 
CC(Oc1ccc2c(-c3ccccc3)cc(=O)oc2c1)C(=O)NC(Cc1c[nH]c2ccccc12)C(=O)O (configuration not stated) | -6.21% (inactive) | 
Oc1ccccc1CN1CCN(C(c2ccccc2)c2ccccc2)CC1 | 2.09% (inactive) | 
CCOC(=O)c1sc(NC(=O)CSc2nc(C)cc(C(F)(F)F)n2)c(C#N)c1C | 11.7% (inactive) | 
COC(=O)Cc1c(-c2[nH]c3ccccc3c2CC(=O)OC)[nH]c2ccccc12 | 2.42% (inactive) | 
COc1ccc(CNC(=O)COC(=O)C(CCSC)N2C(=O)c3ccccc3C2=O)cc1 (configuration not stated) | 9.91% (inactive) | 
C[C@@H](NC(=O)OC(C)(C)C)c1nnc(S(=O)(=O)Cc2ccccc2)o1 |  | 13 µM (active)
O=C(NCCN1CCOCC1)c1ccc2c(c1)ncn2C1CCCC1 | 10.1% (inactive) | 
O=c1c2ccccc2ncn1CCc1ccncc1 | 2.42% (inactive) | 
Cc1ccccc1N1CCN(C(=O)c2cccnc2)CC1 | 16.6% (inactive) | 
COc1cc2c(cc1CNC[C@H]1O[C@@H](n3cnc(C(N)=O)n3)[C@H](O)[C@@H]1O)OCO2 | 9.12% (inactive) | 
COc1cccc(NC(=O)CN(C)CC(=O)c2c(N)n(Cc3ccccc3)c(=O)n(C)c2=O)c1 | -17.4% (inactive) | 
Cc1ccc(S(=O)(=O)CCC(=O)OCC(=O)N(C)Cc2ccccc2)cc1 | -66.5% (inactive) | 
COc1cccc(/C=N/Nc2ncc(C(F)(F)F)cc2Cl)c1O |  | 0.92 µM (active)
O=C1C2C3C=CC(C3)C2C(=O)N1c1ncc([N+](=O)[O-])s1 (configuration not stated) | -1.99% (inactive) | 
CNC[C@H]1Oc2c(NC(=O)C3CCCCC3)cccc2C(=O)N([C@H](C)CO)C[C@@H]1C | 4.46% [at 9.22 µM] (inactive) | 
COc1ccc(CCOC2OC(CO)C(OC(=O)/C=C/c3ccc(O)c(OC)c3)C(O[C@H]3O[C@@H](C)[C@H](O)[C@@H](O)[C@H]3O)C2O)cc1O (some centres not stated) | -2.6% (inactive) | 
CCNc1nc(NCC)nc(N/N=C/c2ccc(O)c(OC)c2)n1 | -6.79% (inactive) | 
CC(C)N(C(=O)[C@H]1C[C@H](CC(=O)NC(C)(C)C)C(=O)N2CCc3c([nH]c4ccc(Cl)cc34)[C@]12C)C(C)C | -11.9% (inactive) | 
O=C(NCCN1CCOCC1)c1cc(-c2cccs2)nc2ccccc12 | -5.04% (inactive) | 
C[C@H](CO)N1C[C@H](C)[C@H](CN(C)CC2CC2)Oc2ccc(NC(=O)CCN3CCOCC3)cc2C1=O | 5.51% (inactive) | 

SMILES | re-replication activation | Potency
Cc1ccc(C)c(N2CCN(C(=O)CCc3nc(-c4cccc(C(F)(F)F)c4)no3)CC2)c1 | -5.4% (inactive) | 
CCOc1ccc(-n2c(SCC(=O)OC)nc3sc4c(c3c2=O)CCN(C)C4)cc1 | -10.5% (inactive) | 
N#Cc1cccc(NC(=O)COC(=O)c2ccccc2C(=O)c2ccc(Cl)c([N+](=O)[O-])c2)c1 | 17.9% (inactive) | 
CN1CCC(N(C)C(=O)c2ccc(Cl)c(S(=O)(=O)Nc3ccc(Cl)cc3)c2)CC1 | -14.4% (inactive) | 
Cc1nnc2n1N=C(c1ccccc1)CS2 | -5.77% (inactive) | 
Cc1noc(C)c1S(=O)(=O)N(C)C[C@H]1Oc2c(NC(=O)Nc3ccc4c(c3)OCO4)cccc2C(=O)N([C@H](C)CO)C[C@@H]1C | 12.8% (inactive) | 
CCCc1cc(=O)[nH]c(SCC(=O)Nc2ccc(C(=O)Nc3ccccc3OC)cc2)n1 | 3.29% (inactive) | 
C=CCn1c(SCC(=O)NCCCO)nc2sc3c(c2c1=O)CCC3 | -40.9% (inactive) | 
Cc1ccc(C(=O)COc2cccc(NC(=O)c3ccco3)c2)cc1 | -1.13% (inactive) | 
COc1ccc(OC)c2[nH]c(=O)c(CCNC(=O)C(C)(C)C)cc12 | -5.04% (inactive) | 
CC1CCCCC12NC(=O)N(CC(=O)N1CCN(c3ccccc3)CC1)C2=O (configuration not stated) | -15% (inactive) | 
COc1cc(/C=C2/SC(=S)N(Cc3ccccc3)C2=O)cc(OC)c1O | -77.2% (inactive) | 
Oc1c(C(c2ccccn2)N2CCOCC2)ccc2cccnc12 (configuration not stated) | 17.7% (inactive) | 
Cc1ccc(S(=O)(=O)N2CCCCC2)cc1C(=O)N1CCN(CCO)CC1 | 4.03% (inactive) | 
Nc1cc2c(cc1Br)-c1ccc(F)cc1C2=O | -4.87% (inactive) | 
O=C(CSc1cccc2cccnc12)N/N=C/c1cccnc1 |  | 7.31 µM (active)
CC1=C(C)CC(C(=O)NNC(=O)c2csc3c2CCC(C(C)(C)C)C3)C(C(=O)O)C1 (configuration not stated) |  | 29.1 µM (active)
C/[N+]([O-])=C\c1ccc([N+](=O)[O-])o1 |  | 14.6 µM (active)
O=C(COC(=O)c1ccccc1O)NCc1ccco1 | -9.2% (inactive) | 
Cc1cccn2c(=O)c3cc(C(=O)NC4CCCCC4)sc3nc12 | -5.17% (inactive) | 
O=C(NCC1CCCCC1)NCC1CCCCC1 | 5.1% (inactive) | 

SMILES | re-replication activation | Potency
Cc1ccc(OCCCn2c(=O)oc3ccccc32)cc1 | -16.6% (inactive) | 
COc1ccc(C2=Nn3c(nnc3-c3ccccc3OC)SC2)cc1OC1CCCC1 |  | 2.31 µM (active)
CCc1nc(C)cn1S(=O)(=O)c1cc(OC)c(C)cc1C | -6.97% (inactive) | 
O=C1CC(c2ccccc2)C(c2ccccc2)=NN1 (configuration not stated) | 0.345% (inactive) | 
COc1ccc(C(=O)COC(=O)c2c(C)noc2C)cc1Cl | -8.23% (inactive) | 
Cc1cccc(NC(=O)c2ccc([N+](=O)[O-])o2)c1 |  | 3.66 µM (active)
CN(C)c1nc(NN)nc(Nc2ccc(F)cc2)n1 | 8.77% (inactive) | 
CC1CCCCC1NCC(=O)Nc1ccccc1C(=O)Nc1ccccc1 (configuration not stated) | -3.41% (inactive) | 
C=CC[C@H](CC(=O)OC(C)(C)C)C(=O)OC[C@H]1CCCN1C(=O)[C@H](CC=C)CC(=O)N(CCO)Cc1ccccc1 | -12.8% (inactive) | 
Cc1ccccc1N1CCN(CCCOc2ccc3c(C)cc(=O)oc3c2)CC1 | 2.23% (inactive) | 
S=C(Nc1ccccc1)Nc1ccc2ccccc2c1 | 0.33% (inactive) | 
COc1ccccc1NC(=O)C1=C(C)Nc2nc3ccccc3n2C1c1cccs1 (configuration not stated) |  | 4.11 µM (active)
CCOc1ccc2ccccc2c1/C=N/NC(=O)c1c(C)cc(C)[nH]c1=O |  | 23.1 µM (active)
Cn1ccc(NC(=O)Nc2ccc(Cl)cc2)n1 | 9.96% (inactive) | 
Cc1noc(C)c1NC(=O)Nc1ccc2c(c1)C(=O)N([C@H](C)CO)C[C@H](C)[C@@H](CN(C)S(=O)(=O)c1cn(C)cn1)O2 | -13.9% (inactive) | 
Cc1ccc(-n2c(=O)c(C#N)cc3c(=O)n4ccccc4nc32)cc1C | 12.5% (inactive) | 
Cc1coc2c(O)cc3c(c12)OC1(N2CCCCC2)C(=O)NCCCC31 (configuration not stated) |  | 20.6 µM (active) and 7.08 µM (active)
Cc1ccc(/C=N/NC(=S)Nc2cccc(S(=O)(=O)N(C)C)c2)o1 |  | 23.1 µM (active)
O=C(COC(=O)c1c2c(nc3ccccc13)/C(=C\c1cccs1)CCC2)Nc1ccccc1Cl |  | 14.6 µM (active) and 13 µM (active)
COc1ccccc1CC(=O)Nc1ccc(F)cc1F | 15.1% (inactive) | 
